In PubChem BioAssay AID434973 (Sanford-Burnham Center for Chemical Genomics, 2010):
About 4,900 (1.5%) of roughly 330,000 compounds were called active. What follows is part of a selection rich in actives, with near analogues and random picks from the rest. Values without a mark were called inactive.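 The calls were made as follows: active = inhibition above about 50% at the single test dose (limit read from the data); inactive = the rest.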 Non-standard residues stand in square brackets, D forms with d. Residues, ends and D or L forms follow the SMILES beside them. ξ: configuration not given here. *: point of attachment. Cbz = O=C(OCc1ccccc1)*; ξL = CC(C)CC(N)C(=O)O; ξP = O=C(O)C1CCCN1

These molecules were tested against Sentrin-specific protease 7 (Homo sapiens) (UniProt Q9BQF6) (assay: blockers of human SENP7 peptidase activity – biochemical, luminescence, uHTS, primary screen (AID 434973;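 also: plate controls were DMSO with enzyme for no effect and no enzyme buffer wells for full effect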)). Settings: recombinant SENP7, Z-RLRGG-aminoluciferin luminescence, 40 min; at 5 µM; stronger effect = higher value.

| SMILES | inhibition |
| --- | --- |
| Cn1c2c(c(=O)n(C)c1=O)C1c3ccccc3OCC1C(C)(C)O2 (configuration not stated) | -0.167% |
| O=C(/C=C/c1ccco1)NC(=S)Nc1ccccc1Br | -4.36% |
| CN(C)S(=O)(=O)c1cc(C(=O)Nc2ccn(C)n2)c(Cl)cc1Cl | -0.713% |
| COc1ccc(C(=O)/C=C/Nc2ccccn2)cc1 | 99.2% (active) |
| CC(OC(=O)c1ccc2ccccc2n1)C(=O)c1ccccc1 (configuration not stated) | 55.8% (active) |
| O=C(c1ccc(S(=O)(=O)c2ccccc2)cc1)N1CCCCCC1 | 3.58% |
| COc1ccccc1N1CCN(C(=O)C(=O)N/N=C/c2ccccc2F)CC1 | -1.74% |
| CS(=O)(=O)N1CCN(C(=O)CSc2ccccc2)CC1 | -0.93% |
| O=C(Nc1cccc2ccccc12)c1onc2c1CCCC2 | 64.8% (active) |
| COc1cccc(NC(=O)CCNS(=O)(=O)c2ccc3c(c2)oc(=O)n3C)c1 | 7.4% |
| CCCc1cc(=O)oc2c(C)c(OCC(=O)Nc3ccccn3)ccc12 | 70.1% (active) |
| CCN1C[C@@H]2[C@@H]3C(=O)N(Cc4ccccc4)C(=O)[C@@H]3[C@](Cc3ccccc3)(C(=O)OC)N2C1=NC1CCCCC1 | 8.17% |
| Cc1ccc(-c2cn3cc(C)ccc3n2)cc1 | 86.5% (active) |
| COc1ccc2[nH]c(C(=O)Nc3ccccc3Cl)cc2c1 | 6.38% |
| CC(C)C(=O)Nc1cccc(C(=O)Nc2ccc3c(c2)OCO3)c1 | 34.3% |
| O=C(/C=C/NCc1ccc(F)cc1)c1ccccc1 | 7.34% |
| CCOc1cc(/C=C/c2nc3ccccc3c(=O)[nH]2)cc(Br)c1OC | -1.26% |
| COc1ccc(-c2cn3cccnc3n2)cc1 | 1.35% |
| CC(C)c1ccc(C2C(C#N)=C(N)Oc3c2oc(CO)cc3=O)cc1 (configuration not stated) | 3.37% |
| CCCCSCCCNC(=O)C1CCC(CNS(=O)(=O)c2ccc(NC(C)=O)cc2)CC1 (configuration not stated) | -1.73% |
| CNC(=S)N/N=C/c1ccc(N2CCOCC2)s1 | 12.6% |
| Cc1nnc(NC(=O)/C=C/c2ccco2)s1 | -7.44% |
| CCc1nnc(NC(=O)c2c(O)c3c([nH]c2=O)CCCC3)s1 | -5.71% |
| O=C(Nc1cccc(NC(=O)c2cccc(F)c2)c1)c1ccccc1 | -10.7% |
| CCCS(=O)(=O)N1CCCC(C(=O)NCCN2CCCCC2C)C1 (configuration not stated) | 4.11% |

| SMILES | inhibition |
| --- | --- |
| COc1ccc2oc(-c3cccc(NC(=O)CSc4ccc(Cl)cc4)c3)nc2c1 | -4.24% |
| CCCC(=O)N(CCN1CCOCC1)c1nc2ccc(OCC)cc2s1 | 28.1% |
| [O-][N+]12CCCCC1CCCC2CO (configuration not stated) | 5.46% |
| O=c1ccnc(Nc2ccc(Cl)cc2)[nH]1 | 3.66% |
| COCc1nnc(NC(=O)c2ccc3c(c2)OCO3)s1 | 12.1% |
| COc1cc(N=Cc2c(O)c3ccccc3oc2=O)c(OC)cc1Cl | -0.159% |
| CCCCN=C(N)/C(C(=O)OCC)=C(\O)c1ccc(OC)cc1 | 13.1% |
| O=C(Nc1nc(-c2cccnc2)cs1)c1ccccc1F | 28.5% |
| CCOC(=O)c1cnc2sccn2c1=O | 0.0796% |
| O=C1C(=O)N(CCN2CCOCC2)C(c2cccc(Cl)c2)/C1=C(/O)c1ccc2c(c1)OCO2 (configuration not stated) | 0% |
| Cc1nc2ccccc2nc1N/N=C/c1ccc(O)cc1O | 7.72% |
| COc1ccc(NC(=O)c2ccco2)cc1NC(=O)c1ccc(C#N)cc1F | 1.99% |
| CCN(CC(=O)Nc1ccc(NC(C)=O)cc1)C(=O)CSC(=S)N1CCCC1 | -7.39% |
| CCc1ccc(NC(=O)CN2C(=O)COc3ccc(S(=O)(=O)N4CCCC4)cc32)cc1 | 2.36% |
| CCOC(=O)c1cnc(COc2ccccc2Cl)[nH]c1=O | -8.27% |
| COC(=O)c1sc(NC(=S)NC(=O)c2ccc(C)cc2)nc1C | 9.77% |
| CCOC(=O)NNc1cc(C(F)(F)F)ccn1 | 13.9% |
| COc1ccc(C2=NS(=O)(=O)N(C)C(C(=O)N3CCCCC3)=C2)cc1 | -5.66% |
| O=C(COc1nc2ccccc2nc1N1CCOCC1)NCC(F)(F)F | -5.55% |
| O=C(COC(=O)c1ccccn1)NNC(=O)c1ccc(Br)cc1 | 8.04% |
| O=C(Nc1cccnc1Cl)c1cc(-c2ccccc2O)on1 | 52% (active) |
| CN(Cc1ccc(F)cc1Cl)S(=O)(=O)c1cccs1 | -5.99% |
| O=C(Nc1ccc(N2CCOCC2)cc1)c1ccc2c(c1)OCO2 | 16.9% |
| CCC1C/C(=C/c2cccs2)C(=O)/C(=C/c2cccs2)C1 (configuration not stated) | 1.12% |
| CC(C)c1ccc(C(=O)OC2CCOC2=O)cc1 (configuration not stated) | 5.83% |

| SMILES | inhibition |
| --- | --- |
| O=C(CSc1ncn[nH]1)Nc1ccnc2ccccc12 | 11.7% |
| O=c1c2c(nc3cc(-c4cccc(Cl)c4)[nH]n13)CCCC2 | 66.7% (active) |
| O=C(Nc1ccc(N2CCOCC2)cc1)c1cccc(S(=O)(=O)N2CCOCC2)c1 | 8.65% |
| COc1ccc2c(CC(=O)OCC(=O)Nc3ccccc3[N+](=O)[O-])coc2c1 | -12% |
| Cc1noc(C)c1COc1ccc(C(=O)NCCOc2ccccc2)cc1 | -6.96% |
| O=C(Oc1ccc([N+](=O)[O-])cc1)c1ccc2ccccc2n1 | -9.28% |
| CC(=O)Nc1cccc(-c2nc3ccccc3s2)c1C | -8.72% |
| CC(C)(C)c1ccc(/C=C/C(=O)NC2CCS(=O)(=O)C2)cc1 (configuration not stated) | 5.24% |
| COc1ccc(-n2nnnc2SCC(=O)c2ccc(OC)c(OC)c2)cc1 | 3.65% |
| Cc1sc(NC(=O)c2ccc3ncsc3c2)c(C(N)=O)c1C | 77.9% (active) |
| NC(=O)c1ccccc1N=Cc1ccc2ccccc2c1 | 66.6% (active) |
| Cc1ccnc(NC(=O)CNC(=O)c2ccccc2)c1 | -1.59% |
| CC(=O)Nc1ccccc1NC(=O)c1cc(C)cc(C)c1 | 2.28% |
| COc1ccc(C(=O)NC2CCN(C(=O)Nc3ccc(F)cc3)CC2)cc1 | -1.37% |
| O=C(COC(=O)/C=C/c1cccc(Cl)c1)NCc1cccs1 | 15% |
| Cc1ccc(OC(=O)c2cc3ccccc3o2)cc1 | 80.7% (active) |
| Cc1nc(N2CCCCC2)sc1C=O | 11.3% |
| Nc1nonc1-n1nnc(C(=O)N/N=C/c2ccc(Cl)cc2)c1-c1ccc2c(c1)OCO2 | -3.14% |
| Nc1ccc(-c2nnc(-c3ccc(-c4ccccc4)cc3)o2)cc1 | 70.3% (active) |
| CC1CC(c2ccccc2)n2nc(NC(=O)c3cccs3)nc2N1 (configuration not stated) | -9.29% |
| CCc1noc(C)c1C(=O)Nc1nc(-c2ccccc2)cs1 | 0.582% |
| O=C(Nc1ccc(NC(=O)c2cccs2)cc1)c1ccc2ccccc2c1 | -6.64% |
| COc1cc(/C=C(\C#N)c2nc3c(s2)CC(C)CC3)ccc1O (configuration not stated) | 2.43% |
| COc1ccc(-c2csc(Cc3nc(O)cs3)n2)cc1 | 23.1% |
| O=C(Nc1ccc(F)cc1)c1cc2c(s1)CCCC2 | 87% (active) |

| SMILES | inhibition |
| --- | --- |
| O=C(Nc1cccnc1Cl)c1cc(-c2cccc(Cl)c2)on1 | -0.404% |
| Cc1cccc(-c2noc(CCC(=O)NC3CCCC3)n2)c1 | -8.85% |
| O=c1[nH]c(/C=C/c2cccc(Br)c2)nc2ccccc12 | 65.8% (active) |
| O=C(Nc1ccc(Cl)cc1)c1ccsn1 | 51% (active) |
| OC(c1nnc(-c2ccccc2)o1)c1cccs1 (configuration not stated) | 2.83% |
| CCOC(=O)CSc1nnc(-c2cccc(Br)c2)o1 | -6.07% |
| Cc1cc(NC(=O)C(C)SCC(=O)Nc2ccccc2N2CCCCC2)no1 (configuration not stated) | 7.37% |
| Cc1c(Cl)cccc1NC(=O)Nc1ccc(C(=O)N2CCCC2)cc1 | 57% (active) |
| CC(=O)Oc1ccc2c(=O)oc(-c3ccc([N+](=O)[O-])cc3)nc2c1 | 97.5% (active) |
| CCNc1nc(N)nc(Oc2ccc(OCC)nn2)n1 | 73.1% (active) |
| COc1ccc(C(=O)Cc2cnn(-c3ccccc3)c2)c(O)c1 | 5.94% |
| Brc1ccc2nc(N3CCCC3)sc2c1 | 93.4% (active) |
| O=C(CN1C(=O)NC(Cc2ccccc2)(Cc2ccccc2)C1=O)NCC1CCCCC1 | -0.975% |
| Cc1noc(C)c1S(=O)(=O)N(C)C[C@H]1Oc2ccc(NC(=O)C3CC3)cc2C(=O)N([C@H](C)CO)C[C@@H]1C | -0.149% |
| O=C(O)CCCN1C(=O)c2ccccc2Sc2ncccc21 | -1.32% |
| O=C(Nc1ccc(O)cc1)c1ccc(NC(=O)c2ccco2)cc1 | -10.1% |
| CCOc1ccc(NC(=S)N2CCC(NC(=O)c3ccccc3)CC2)cc1 | -5.22% |
| CC(C)CC(NC(=O)C1CCCN1C(=O)[C@@H](C)NC(=O)OCc1ccccc1)C(=O)NCC(N)=O (some centres not stated) (Cbz-[dA][ξP][ξL]G-NH2) | 8.74% |
| COc1ccc(/C(C)=N/N2CCOCC2)c(O)c1 | 9.39% |
| Cc1[nH]n(C)c(=O)c1N=Nc1ccc(S(C)(=O)=O)cc1 | 0% |
| Cc1ccc(CN2CCN(Cc3ccccc3-c3ccco3)CC2CCO)o1 (configuration not stated) | 4.02% |
| COc1ccc(C(=O)N2CCN(c3ncccn3)CC2)cc1S(=O)(=O)N1CCOCC1 | 0.314% |
